According to PubChem BioAssay (NCI):
Compounds without any hit were thinned out: in the full panel of roughly 83,000, 20% have a hit.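 Activity criterion: percent growth below 10, measured after cells in 96-well plates were exposed to a single compound concentration for 48 hours.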 Unmarked numbers belong to inactive results. Active and inactive are the calls of the source.

Legend:
Experiment in all cases: NCI-60 one-dose screen, 48 h (100 = growth as untreated, 0 = no growth, -100 = all killed)
Details in all cases: 10 µM unless noted
NCI-H23 lung = system: NCI-H23 lung
NCI-H226 lung = system: NCI-H226 lung
HOP-62 NSCLC = system: HOP-62 NSCLC
NCI-H460 lung = system: NCI-H460 lung
HOP-92 NSCLC = system: HOP-92 NSCLC
NCI-H522 lung = system: NCI-H522 lung
A549/ATCC NSCLC = system: A549/ATCC NSCLC
786-0 renal = system: 786-0 renal
COLO 205 colon = system: COLO 205 colon
NCI-H322M lung = system: NCI-H322M lung

SMILES | growth (NCI-H23 lung) [%] | growth (NCI-H226 lung) | growth (HOP-62 NSCLC) | growth (NCI-H460 lung) | growth (HOP-92 NSCLC) | growth (NCI-H522 lung) | growth (A549/ATCC NSCLC) [%] | growth (786-0 renal) | growth (COLO 205 colon) | growth (NCI-H322M lung)
CNc1ccccc1C(=O)N/N=C/C=C/c1ccccc1 | 39.1 | 66.7% | 26.9% | 11% | 69.3% | -18.1% (active) | 30.7 | 35.3% | -1.61% (active) | –
Cc1onc(-c2ccccc2Cl)c1C(=O)Cl | 114 | 110% | 86.5% | 103% | 77% | 108% | 96.9 | 101% | 108% | –
CC(C)c1ccc(C(=O)OCCCl)cc1 | 94 | 106% | 82.2% | 105% | 163% | 97.2% | 97.9 | 95.2% | 110% | –
CC1CCC(C(C)(C)[N+](C)(C)C)CC1 (stereo not given) | 100 | 100% | 96.9% | 107% | 101% | 106% | 95.9 | 96.1% | 106% | –
CCCCCC/C=C\CCCCCCCCCc1cc(O)cc(OC)c1O | 11.2 | 24.2% | 21.8% | 8.62% (active) | -45% (active) | -76.8% (active) | 16.8 | 10.6% | -65.3% (active) | –
NC(=O)NCCO | 98.9 | 95% | 102% | 104% | 111% | 95.2% | 93 | 107% | 116% | –
COC(=O)c1ccccc1C(=O)c1c(C)cc(C)cc1C | 94.7 | 89.5% | 95.1% | 105% | 107% | 87.5% | 84.4 | 104% | 104% | –
CCC(=O)C1C(=O)c2ccccc2C1=O | 101 | 104% | 99% | 115% | 85.8% | 86.6% | 113 | 107% | 122% | –
CCOC(=O)C(CCC#N)(CCC#N)C(=O)OCC | 96.6 | 98.4% | 102% | 103% | 84% | 117% | 102 | 98.4% | 102% | –
CCCCOC(=O)c1ccc(NC(=O)CCl)cc1 | 10.4 | 71% | 102% | 35.8% | 27% | -77.7% (active) | 69.4 | 70.2% | 68.8% | –
CC(C)(N)CO[C@H]1C[C@H]2CC[C@@]1(C)C2(C)C | 94.7 | 88.5% | 106% | 97.8% | 89.2% | 92.4% | 96.8 | 97.6% | 109% | –
CCNCC(C)(C)O | 99.1 | 105% | 100% | 113% | 84.4% | 109% | 96.1 | 103% | 113% | –
NNC(=O)CCCCl | 97.7 | 98.7% | 107% | 111% | 137% | – | 100 | 108% | 118% | –
Nc1ncnc(Nc2ccccc2)n1 | 101 | 104% | 119% | 107% | 84.5% | 99.4% | 104 | – | 110% | –
CCCCCCCCCCCCCCCCOc1ccccc1NC(=O)CC(C)=O | 111 | 105% | 112% | 112% | 96.4% | 87.1% | 91.7 | 59.8% | 131% | –
COc1c(CNC(=O)CCl)cc2[nH]c(C)cc2c1CNC(=O)CCl | 57.2 | 69.4% | 70.4% | 31.5% | 107% | -2.03% (active) | 56.4 | 68% | 54.8% | –
CCCC1OC(c2ccco2)OCC1CC (stereo not given) | – | 111% | 105% | 113% | 105% | 80.5% | 87.5 | 105% | 106% | 102%

SMILES | growth (NCI-H23 lung) [%] | growth (NCI-H226 lung) | growth (HOP-62 NSCLC) | growth (NCI-H460 lung) | growth (HOP-92 NSCLC) | growth (NCI-H522 lung) | growth (A549/ATCC NSCLC) [%] | growth (786-0 renal) | growth (COLO 205 colon) | growth (NCI-H322M lung)
CC(=O)N=c1ccc2nc3c(cc(N)c4ccccc43)oc-2c1 | – | 80.4% | 1.21% (active) | -41.2% (active) | -56.9% (active) | -78.1% (active) | 11.2 | -43.8% (active) | -84.6% (active) | 3.7% (active)
Cc1[nH]nc(C(N)=O)c1[N+](=O)[O-] | – | 87.6% | 77.5% | 98.9% | 84.1% | 106% | 101 | 103% | 102% | 105%
CCOc1ccncc1[N+](=O)[O-] | – | 102% | 99.1% | 108% | 102% | 106% | 97.5 | 106% | 110% | –
CC(=O)OC(C)c1cccc(C#N)c1 (stereo not given) | – | 94.7% | 94.8% | 108% | 91.3% | 103% | 98.6 | 104% | 113% | 104%
O=C(Nc1ccccc1)c1ccco1 | – | 99.1% | 101% | 108% | 98.8% | 100% | 97.9 | 92.8% | 115% | 101%
CN(C)c1ccc2nc3ccc(=[N+](C)C)cc-3oc2c1 | – | 33.2% | 7.12% (active) | 35.3% | 55.9% | -37.4% (active) | 30.7 | 66.1% | -10.3% (active) | 9.08% (active)
C=C1C(=O)C2CCC1C2 (stereo not given) | – | 99.8% | 102% | 113% | 102% | 91.8% | – | 92.8% | 112% | 97.5%
COc1ccc2c(Cl)cc(NC(=O)Nc3c(C)cccc3C)nc2c1 | – | 4.58% (active) | 6.88% (active) | 31.4% | 41.3% | 78.1% | 43.3 | 21% | 58.7% | 54%
Nc1cc(F)ccc1[N+](=O)[O-] | – | 95.9% | 110% | 103% | 89.5% | 106% | 116 | 94.1% | 116% | 92.6%
O=S(Cc1ccccc1)/C(=C/NC(=S)Nc1cc(Cl)ccc1Cl)c1ccccc1 (stereo not given) | – | 101% | 92.8% | 107% | 101% | 85% | 96.8 | 102% | 109% | 93.7%
O=C(O)c1ccccc1Cc1ccc2c(c1)CCCC2 | – | 92.5% | 111% | 106% | 107% | 98.3% | 94.9 | 107% | 112% | –
O=C(Oc1ccccc1Cl)c1ccc(Cl)cc1Cl | – | 102% | 87.9% | 102% | 103% | 98.8% | 89.3 | 95.9% | 104% | 107%
COc1ccc(C2CCCCC2=O)cc1 (stereo not given) | – | 113% | 95.5% | 108% | 98.9% | 106% | 104 | 105% | 104% | –
CC12CCC3c4ccc(O)cc4CCC3C1CCC2=O (stereo not given) | – | 97% | 98.1% | 105% | 104% | 70% | 92.3 | 94.5% | 103% | 113%
N#C/C(=C\NC(=S)N=Nc1c(O)[nH]c2ccccc12)c1nc2ccccc2s1 | – | 77.6% | 95.4% | 97.4% | 83.8% | 82.9% | 90.3 | 94.8% | 106% | 101%
CCOC(=O)c1c[nH][nH]c1=O | – | 101% | 89.2% | 106% | 111% | 103% | 125 | 94.3% | 124% | 122%
NCC(O)C(O)C(O)C(O)CO (stereo not given) | – | 93.4% | 91.4% | 102% | 80.7% | 102% | 78.4 | 99.2% | 101% | 100%
